SMILES strings stand for the structures. The panel holds about 83,000 compounds, 20% with a hit somewhere; the sample as a whole holds those more often.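 In brief: 96-well plates, 48 h treatment, single concentration, percent growth endpoint.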 Activity calls are given as the source filed them. Rule for the calls: active = growth percent below 10; inactive = the rest.

The subject of the assay is HL-60(TB) leukemia. Briefly: NCI-60 one-dose screen, 48 h (100 = growth as untreated, 0 = no growth, -100 = all killed). Conditions: 10 µM unless noted.
Turning to `COc1cc2c(cc1-c1c(C)noc1C)ncc1nc(C3CCCC3)n([C@H](C)COC(F)F)c12`, the growth was 27.8% (inactive).

Take `CCC(=O)NC(O)C(Cl)(Cl)C(C)Cl` (stereo not given): the growth is 119% (inactive).

For the compound `CC[n+]1ccc(Nc2ccc(NC(=O)c3ccc(Nc4cc[n+](CC)c5ccc([N+](=O)[O-])cc45)cc3)cc2)cc1`, the growth is 66.9% (inactive).

In the case of `O=C(COc1ccc(/C=C2\CSc3ccccc3C2=O)cc1)Nc1nccs1`, the growth is -22.4% (active).

On to `O=C(C[n+]1ccn(CC(OCc2ccc(Cl)cc2Cl)c2ccc(Cl)cc2Cl)c1)c1ccc(F)cc1` (stereo not given), for which the growth is -51.8% (active).

`CC(C)c1ccc(C(=O)Nc2sc3cc(O)ccc3c2C#N)cc1`: the growth was -6.25% (active).

Regarding `CNC(=O)c1cc(Oc2ccc3c(c2)sc2nc(-c4ccc(NC(=O)[C@@H](NC(=O)OC)C(C)C)cc4)cn23)ccn1`, the growth was 51.1% (inactive).

`Brc1cnc2ccccc2c1`: the growth was 89.1% (inactive).

Consider `O=c1[nH]c2c3ccncc3cc(-c3cccc(Cl)c3)c2c2cnccc12`, for which the growth was 17.6% (inactive).

In the case of `CC1=CC(=O)C(C(C)C)=CC1=Nc1cc(Br)c(O)c(Br)c1`, the growth was -9.85% (active).

As to `COc1ccc(Nc2ncccc2C(=O)NCc2cn(Cc3cc(OC)cc(OC)c3)nn2)cc1`, the growth is 91.6% (inactive).

In the case of `CCCCCC1CCCCN1C(=O)OCCCC` (stereo not given), the growth was 102% (inactive).

Consider `COc1ccc(-c2nc3sc(C)cn3c2/C=C/C(=O)c2cc(OC)c(OC)c(OC)c2)cc1`, for which the growth is 55.9% (inactive).

In the case of `COc1cc(/C=C2\C(=O)Nc3ccccc32)cc(OC)c1O`, the growth was 1.88% (active).

Turning to `Cc1ccc(OC2=C(C#N)C(=N)N3C(=NN2)Sc2c(C)ccc(C)c23)cc1`, the growth is 109% (inactive).

The values are drawn from PubChem BioAssay (NCI).
